# Data taken from the supplement of paper PMC10681739.
# Molecular target: RUNX1 (UniProt Q01196)
# Test: RUNX1 binding intensity (PBM fluorescence), RUNX1 alone (arbitrary fluorescence units); higher = stronger binding
# Details: RUNX1 concentration 2 nM; ETS1 concentration 0 nM
# Protocol: (§1)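 Cooperative gcPBM on 36-bp genomic probes with neighbouring ETS1 and RUNX1 sites. Recombinant human RUNX1 (2 nM) was incubated alone or with ETS1 (25 nM) and detected with anti-RUNX1 antibody plus Alexa488 secondary. Values are medians over 4 replicate spots; the RUNX1+ETS1 data were normalised to the RUNX1-only data. The probes sit in constant array flanks that are not printed.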
# 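For RUNX1 binding intensity (PBM fluorescence) in presence of ETS1, normalised to RUNX1-only experiment in this document: Full-length recombinant human ETS1 or RUNX1 bound to double-stranded 36-bp genomic probes on microarrays, detected by protein-specific primary antibody and Alexa488 secondary, spot fluorescence as median of four replicate spots.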
# 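For RUNX1 binding intensity (PBM fluorescence), RUNX1 alone in this document: Full-length recombinant human RUNX1 bound to double-stranded 36-bp genomic probes on a high-density microarray, scored as Alexa488 fluorescence per spot via anti-RUNX1 antibody, median of four replicate spots.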
# Sequence of RUNX1 (Q01196 whole entry): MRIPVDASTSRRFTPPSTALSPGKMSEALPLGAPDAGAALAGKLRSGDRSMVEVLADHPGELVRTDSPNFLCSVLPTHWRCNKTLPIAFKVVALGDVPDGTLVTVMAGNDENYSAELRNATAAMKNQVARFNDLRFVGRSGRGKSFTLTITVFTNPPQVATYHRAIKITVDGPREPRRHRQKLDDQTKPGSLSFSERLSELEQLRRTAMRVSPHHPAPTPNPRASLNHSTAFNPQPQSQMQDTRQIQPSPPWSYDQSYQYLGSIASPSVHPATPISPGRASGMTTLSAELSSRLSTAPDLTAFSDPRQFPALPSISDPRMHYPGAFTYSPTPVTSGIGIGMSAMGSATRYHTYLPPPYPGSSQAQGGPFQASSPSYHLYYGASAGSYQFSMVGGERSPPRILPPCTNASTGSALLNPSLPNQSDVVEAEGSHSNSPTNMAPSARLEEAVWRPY
row,Sequence,RUNX1 binding intensity
1,GCTAACGGAACCAGCACGCGGCCACCGCAGGAACCT,853
2,GGCGCTAGGCTTCCGGATCGCGGTGGGCGGAGTTCA,678
3,GACACAAGACAGTTTCCGTCAGTGGTTAAGCCCTAA,845
4,TTATGCCTCAGGATGAACGAACCTCAAACACCCAGG,904
5,CTCCCGGACGCTAACGTCTGGCAAACCACATTGCCC,993
6,CTGTGACACGTGCGGAAGCTGTGGTAAGTGCATCCA,840
7,TCGCCCACTTCCCCACCTCTCAAAAGACCACAGGCA,1560
8,TCTGGCTGGGTGTTGGGATGTGGTTAACCGGGTTGG,797
9,ATTAAAAAAATTTCCTTTGTGGTCACTTAGTTATTA,1350
10,TTGCTCGGCTTCCTGGAGCTGTGGTCCGTGTGGGCT,708
11,GGGCGGAAGGGGTTCGCACGCCAAGAACCGCCATGC,855
12,AGGGCATAAACAGGATGTGGTGTTGGATGAAACCTT,750
13,GGCGAGGCTGAGAGGAAACCACACTCTCACTGGGGT,933
14,AGGCTGTGTGAAGGATGTGGTCAGGCGGAGGCCAGG,921
15,TAAATCGGAAACTCGCCGCTCAGCCCGCAGCCGCCG,901
16,TACAGCTTCCTTCACCCCACTTGTGGCCTGGGTTAC,814
17,GTTGGTCGCGCGCCTTCCTGCGGCTAAGATGGCGAC,749
18,CTTCTTCCTGCTGAGACTGATACAGCCCGCAAAGCT,994
19,TCTCTATGGTTTCCGTTGGGTGTGTGGTTTTTTTGT,1130
20,TCCTGCCCTCCCATCCTGTGGTCAGAGGCCAGGGCT,854
21,ACAGACAGCATCCTGAGCTCGTGGTTAGAACACCCT,841
22,TTAGAGCTGACATCCTTGCGGTCCACAGCCTCCAAA,961

# Molecular target: T1, ETS1 (UniProt P14921)
# T1 sequence: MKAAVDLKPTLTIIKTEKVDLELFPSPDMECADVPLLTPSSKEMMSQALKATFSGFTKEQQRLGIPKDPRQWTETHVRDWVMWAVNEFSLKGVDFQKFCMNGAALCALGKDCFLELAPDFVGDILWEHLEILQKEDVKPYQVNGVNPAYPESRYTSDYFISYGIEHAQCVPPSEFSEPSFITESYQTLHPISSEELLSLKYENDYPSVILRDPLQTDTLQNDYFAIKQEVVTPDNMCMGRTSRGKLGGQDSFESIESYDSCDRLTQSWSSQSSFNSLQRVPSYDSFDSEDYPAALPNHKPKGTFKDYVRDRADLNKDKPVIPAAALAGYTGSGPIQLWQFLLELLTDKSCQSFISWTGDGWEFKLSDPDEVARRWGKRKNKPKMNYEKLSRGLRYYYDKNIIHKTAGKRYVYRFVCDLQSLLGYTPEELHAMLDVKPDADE
# Test: ETS1 binding intensity (PBM fluorescence) in presence of RUNX1, normalised to ETS1-only experiment (arbitrary fluorescence units); higher = stronger binding
# Details: ETS1 concentration 1 nM; RUNX1 concentration 25 nM
row,Sequence,ETS1 binding intensity
1,GGCTTCCGCCGCCACCACTGCCCCTCAACCGCCACG,601
2,GCACTCGGATGTTGGCCGTAGTTGTGGTTATAGTTG,1090
3,GACCAATGTAAACAAGGATGTGGGTTCTCCGGGCAC,2030
4,ACAGATCCAAGGAAGCATATCCCGCAAGCAACTGTT,589
5,CACCTCACAGCCCGGATACAAACCGCCTACCCGCCC,980
6,CATGACGAAGGGGAAGGATGTGGTTTGAGGGCAGCA,8460
7,GAGGGTTGCTGGGGGGAAGTGTGGTAAATCTTTTCC,475
8,CCCAGGCTTCCGGGTTGAATATGTGGGCTGAGGCGA,415
9,CGGGGCTTCCGGCGCGCTGCCTTGTGGGCACGGTAG,611
10,AGTGGATAGCACTTCCTTCTCTTACCACAGTTCCTT,558
11,TACCCCGCCGGAAGCCCCCTGCTCTGTGGGAACCGG,3660
12,GCGATCGGAGCGGAAGTGGAGCTACCGCCACCGCCG,8910
13,CTGCGCGGCCGGAAGTCGGCGGTTTCCCAGACGACG,30000
14,GTCAGGGGAACAGGATGTGGGTGGGAGCCAGCCCCA,5560
15,GGCTGTGCTTCAGGATGTGGTAATGCTTGGGAGGCG,4180
16,CTCACAGCAGCCCCAGGAAACCACCTCTTCCTTCAG,876
17,TGGAAGCGGCTTCCGGGGTGAATGCGGTTGGATCGT,3990
18,CCCGCTACACAAGGCGGATGTGGTACCCTCACTTGT,6380

# Molecular target: RUNX1 (UniProt Q01196)
# Test: RUNX1 binding intensity (PBM fluorescence) in presence of ETS1, normalised to RUNX1-only experiment (arbitrary fluorescence units); higher = stronger binding
# Details: RUNX1 concentration 2 nM; ETS1 concentration 25 nM
# Protocol: as §1
row,Sequence,RUNX1 binding intensity
1,GCTAACGGAACCAGCACGCGGCCACCGCAGGAACCT,869
2,GGCTTCCGCCGCCACCACTGCCCCTCAACCGCCACG,2040
3,GCACTCGGATGTTGGCCGTAGTTGTGGTTATAGTTG,1110
4,GACCAATGTAAACAAGGATGTGGGTTCTCCGGGCAC,928
5,ACAGATCCAAGGAAGCATATCCCGCAAGCAACTGTT,875
6,GGCGCTAGGCTTCCGGATCGCGGTGGGCGGAGTTCA,1230
7,GACACAAGACAGTTTCCGTCAGTGGTTAAGCCCTAA,1270
8,TTATGCCTCAGGATGAACGAACCTCAAACACCCAGG,858
9,CTCCCGGACGCTAACGTCTGGCAAACCACATTGCCC,857
10,CACCTCACAGCCCGGATACAAACCGCCTACCCGCCC,1230
11,CTGTGACACGTGCGGAAGCTGTGGTAAGTGCATCCA,984
12,CATGACGAAGGGGAAGGATGTGGTTTGAGGGCAGCA,1310
13,TCGCCCACTTCCCCACCTCTCAAAAGACCACAGGCA,2140
14,TCTGGCTGGGTGTTGGGATGTGGTTAACCGGGTTGG,876
15,GAGGGTTGCTGGGGGGAAGTGTGGTAAATCTTTTCC,930
16,CCCAGGCTTCCGGGTTGAATATGTGGGCTGAGGCGA,1420
17,ATTAAAAAAATTTCCTTTGTGGTCACTTAGTTATTA,1520
18,CGGGGCTTCCGGCGCGCTGCCTTGTGGGCACGGTAG,1390
19,TTGCTCGGCTTCCTGGAGCTGTGGTCCGTGTGGGCT,1020
20,AGTGGATAGCACTTCCTTCTCTTACCACAGTTCCTT,1610

row,Sequence,RUNX1 binding intensity
1,TACCCCGCCGGAAGCCCCCTGCTCTGTGGGAACCGG,1270
2,GCGATCGGAGCGGAAGTGGAGCTACCGCCACCGCCG,1290
3,GGGCGGAAGGGGTTCGCACGCCAAGAACCGCCATGC,683
4,CTGCGCGGCCGGAAGTCGGCGGTTTCCCAGACGACG,2820
5,GTCAGGGGAACAGGATGTGGGTGGGAGCCAGCCCCA,2540
6,AGGGCATAAACAGGATGTGGTGTTGGATGAAACCTT,1360
7,GGCTGTGCTTCAGGATGTGGTAATGCTTGGGAGGCG,1360
8,CTCACAGCAGCCCCAGGAAACCACCTCTTCCTTCAG,1030
9,GGCGAGGCTGAGAGGAAACCACACTCTCACTGGGGT,921
10,AGGCTGTGTGAAGGATGTGGTCAGGCGGAGGCCAGG,1600
11,TAAATCGGAAACTCGCCGCTCAGCCCGCAGCCGCCG,808
12,TACAGCTTCCTTCACCCCACTTGTGGCCTGGGTTAC,913
13,GTTGGTCGCGCGCCTTCCTGCGGCTAAGATGGCGAC,923
14,CTTCTTCCTGCTGAGACTGATACAGCCCGCAAAGCT,1800
15,TGGAAGCGGCTTCCGGGGTGAATGCGGTTGGATCGT,3030
16,TCTCTATGGTTTCCGTTGGGTGTGTGGTTTTTTTGT,2050
17,TCCTGCCCTCCCATCCTGTGGTCAGAGGCCAGGGCT,1580
18,ACAGACAGCATCCTGAGCTCGTGGTTAGAACACCCT,985
19,CCCGCTACACAAGGCGGATGTGGTACCCTCACTTGT,1530
20,TTAGAGCTGACATCCTTGCGGTCCACAGCCTCCAAA,1090
